Measurements taken from ChEMBL document CHEMBL3988442, “University of Dundee, Small-Polar-MMV Screening Library” (2021).
In all, about 48,000 compounds went through this assay and about 13,000 (27%) showed an effect of 50% or more. Some of the results follow.

Tested on: Wolbachia pipientis
Experiment: Anti-Wolbachia Cell-Based Screen
Format: functional
Set-up: scale not given: in the data most compounds retested in dose-response had high values
Conditions: 5 µM

| Structure (SMILES) | Percent Effect [%] |
| --- | --- |
| O=C(NCCn1ccnc1)N1CCN(Cc2cccnc2)CC1 | 109.3 |
| O=C(NCC1CCCOC1)c1ccc(-c2cccs2)[nH]c1=O (centres undefined) | 1.044 |
| Cc1noc(C2CCC3(CCN(C(=O)c4cnccn4)CC3)O2)n1 (centres undefined) | 108.3 |
| Cc1cc(-n2cccn2)ccc1CN1C[C@@H](CN(C)C)[C@@H](CO)C1 | 14.35 |
| O=C1O[C@@H]2CN(c3ncccn3)C[C@@H]2N1CCCc1ccc(F)cc1 | 0.8552 |
| Fc1cc(Oc2ccc(C(F)(F)F)cn2)cc(F)c1CN1CCCC1 | -0.6803 |
| O=C(Cc1cn2ccccc2n1)N1CCCC(n2ccnc2)C1 (centres undefined) | 115.6 |
| O=C(Nc1nncs1)N(Cc1cccc(O)c1)C1CC1 | -1.611 |
| Cc1noc(C2CCN(C(C)c3nc(C(C)(C)C)no3)CC2)n1 (centres undefined) | 4.561 |
| Cc1cccc(C2CCCN(S(=O)(=O)c3cccnc3)C2)n1 (centres undefined) | 131.9 |
| CC(C)(C)C(=O)NCCNc1cc(N2CCCC2)ncn1 | -0.9567 |
| N#Cc1ccccc1C(=O)N1C[C@@H](CN2CCOCC2)[C@@H](CO)C1 | -6.039 |
| CC(C)SCc1cccc(NC(=O)NC(C)c2nc[nH]n2)c1 (centres undefined) | -14.93 |
| Cc1ccc(NS(=O)(=O)c2cc3c(c(C(=O)O)c2)OCCO3)c(F)c1 | -7.996 |
| Cc1ccc(N2CCCC(N3CCC4(CC3)OCCO4)C2=O)cc1 (centres undefined) | -7.017 |
| COc1cccc(N2CC3(CCN(c4ccc(C)nn4)C3)CC2=O)c1 (centres undefined) | 3.863 |
| Cn1cc(CCC(=O)N2C[C@H]3CC[C@@H]2CN(Cc2ccccc2)C3)cn1 | -15.29 |
| CC(C(=O)NCc1cccs1)N1CCN(Cc2nccn2C)CC1 (centres undefined) | 4.204 |
| Cc1cnn(CC2CCCCN2c2nn3cc(C)nc3s2)c1 (centres undefined) | 94.21 |
| O=C(NCC1(O)CCOC1)c1ccccc1Cl (centres undefined) | -4.323 |
| CSc1cc(CNC(=O)CCOc2ccccc2C)ccn1 | 2.605 |
| Cc1cn[nH]c1C1COCCN1Cc1cscn1 (centres undefined) | 126.8 |
| CC(=O)N1CCN(C(=O)C[C@@H]2C[C@@H](C(C)C)[C@H](CC#N)C=C2C)CC1 | 4.574 |
| Cc1cc(C)c(CNC(=O)N2CCCC2C(N)=O)c(=O)[nH]1 (centres undefined) | 4.239 |
| Cc1cc2c(cc1Cl)C=CC1(CCN(C(=O)N3CCOCC3)CC1)O2 | 95 |

| Structure (SMILES) | Percent Effect [%] |
| --- | --- |
| CCC(=O)N1CCC2(C=C(C(=O)N3CCCC3)c3ccccc32)CC1 | 109 |
| Cc1cc(N2CCC(Cc3cccnc3)CC2)ncn1 | 156 |
| Cc1ccnn1CCC(=O)N1CCCC[C@]2(C)NC(=O)CCC[C@H]12 | 63.73 |
| Cn1cc(Br)cc(NC(=O)CC(C)(C)C)c1=O | 3.241 |
| COCC(=O)N1C[C@H]2CCC[C@@]2(COC)C1 | 91.12 |
| OCc1ccc(-c2nccn2CCC2=CCCCC2)o1 | -8.705 |
| CNC(=O)NC(=O)CNC(CC(F)(F)F)c1ccc(F)cc1 (centres undefined) | 13.05 |
| Cc1c(F)cccc1S(=O)(=O)NCCN.Cl | -3.419 |
| C[C@H]1C[C@H]2CN(C(=O)c3ccncn3)CC[C@H]2O1 | 2.98 |
| O=C(c1c[nH]c(=O)c(Cl)c1)N1C[C@@H]2CC[C@H](C1)N(Cc1ccccc1)C2 | -15.02 |
| CC(C)c1cc(C(=O)N2CCC3(CCc4ccccc4C(=O)N3)C2)no1 (centres undefined) | 122.1 |
| CC[C@@]1(O)CCN(C(=O)c2cccc3cc(C)oc23)C[C@H]1O | 10.55 |
| COc1cccc(-c2nc(CNCCn3cccn3)cs2)c1 | -13.66 |
| Cc1noc(-c2cccnc2N2CCN(c3cnn(C)c3)CC2)n1 | -14.91 |
| Cc1cc(C)n(CC2CCCCN2CCC(=O)Nc2cc(C)on2)n1 (centres undefined) | 105.6 |
| CC(C)(C)SCCCC(=O)N1CCC(Nc2cccnn2)CC1 | -0.09307 |
| CS(=O)(=O)CCCNC1(c2cccc(F)c2)CC1 | 13.79 |
| O=C(NCC1(CO)CC1)c1ccccc1Cl | 3.943 |
| CCc1n[nH]c(C2CN(C(=O)c3ccc4c(c3)COC4)CCO2)n1 (centres undefined) | 136 |
| Cc1ccc(NC(=O)N2CCOC(C(N)=O)C2)cc1C(F)(F)F (centres undefined) | 103.5 |
| CC(C)c1nc(C2CCCN(C(=O)CS(=O)(=O)C(C)C)C2)no1 (centres undefined) | -11.89 |
| CCn1cc(C(=O)Nc2ccc(C)cc2C(=O)NC)cn1 | -4.213 |
| CCn1nnc2c1C(COC)CN(Cc1ccco1)C2 (centres undefined) | 114.9 |
| Cc1ccc(CNC(=O)Nc2nnc(C3CC3)s2)n1C | -14.35 |
| O=C(NC[C@H]1OC[C@@H](NC2COC2)[C@@H]1O)c1ccccc1 | -18.77 |

| Structure (SMILES) | Percent Effect [%] |
| --- | --- |
| CC1CCCN(Cc2c(C3CC3)[nH]c3ncccc23)C1 (centres undefined) | 97.08 |
| CN1CCN(Cc2cn3c(n2)CN(Cc2ccncc2)CC3)CC1 | 100.2 |
| CN(C)CC(=O)N1Cc2cc(N(C)C)ccc2C1c1cnco1 (centres undefined) | -12.83 |
| CC(C)Cc1noc(CN2CCCC(CNS(N)(=O)=O)C2)n1 (centres undefined) | 6.336 |
| N#CCCCn1cnc2c(F)cc(Br)cc2c1=O | 100.3 |
| CC(C)CN1C[C@H]2CCN(C(=O)C3CCCO3)CC[C@H]2S1(=O)=O (some centres undefined) | -18.66 |
| CN1CCN(C2CCN(Cc3noc(C(C)(C)C)n3)CC2)C1=O | 10.06 |
| NC(=O)CCn1cc(CNCCCc2ccncc2)c2ccccc21 | -11.7 |
| O=C(O)c1cc(-c2ccncc2)cc(S(=O)(=O)NCc2ccccn2)c1 | -3.238 |
| O=C(NCC1CC1)C1CN(C(=O)c2cccs2)CC12CCOCC2 (centres undefined) | -5.71 |
| O=c1oc(-c2ccc(F)cc2)nn1CN1CCCCC1 | 107.7 |
| Cc1occc1C(=O)N1CCOC2(CCCC2)C1 | 0.5411 |
| CC1(C(=O)N2CCOCC2)CN(Cc2cccnc2)CCO1 (centres undefined) | 65.44 |
| c1ccc(-c2noc(CNC3CCCN(c4cccnn4)C3)n2)nc1 (centres undefined) | 15.74 |
| Cc1cccc(N(CCC(N)=O)CC(=O)NC2CCCC2)c1 | -5.461 |
| CC(C)c1noc(CN2CCN(C(=O)c3ccc(F)cc3)CC2)n1 | 109.7 |
| Cn1cnc2c1CCN(CCCc1ccccc1)C2 | 0.7928 |
| CCc1nc(C)c(C(=O)NCCNc2ncccn2)s1 | -5.791 |
| Cc1nc(CCNC(=O)CC2CCN(C(C)C)CC2)sc1Cl | -9.554 |
| COc1ccccc1[C@@H]1CN(Cc2csc(C(C)=O)c2)C[C@H]1C(=O)O | -15.68 |
| CC[C@H]1CN(C(=O)c2cccnc2)CC[C@H]1CC(=O)NC1CC1 | 4.498 |
| CC(C(=O)N1CCN(c2ccc(F)cc2)CC1)n1ccnc1 (centres undefined) | 2.016 |
| CCn1cncc1CN1CCN(CC2(c3ccc(C)cc3)CC2)CC1.Cl | 124 |
| COCCN1CCn2c(nc3cc(C(=O)NC(C)C)ccc32)C1 | 122.8 |
| O=C(O)C1(n2ccc(-c3ccco3)n2)CCN(Cc2cccnc2)CC1 | 100.5 |

| Structure (SMILES) | Percent Effect [%] |
| --- | --- |
| CCC1CN(C(=O)c2ccccc2N2CCCC2)CCN1C(C)C (centres undefined) | -3.455 |
| c1coc(-c2nc(CN3CCn4c(nnc4C4CC4)C3)cs2)c1 | 21.52 |
| O=C(c1cccc2[nH]ccc12)N1CCC2(CCOC2)C1 (centres undefined) | -0.4242 |
| CCC(=O)NCc1ccccc1Cn1ccnc1 | 2.122 |
| CCc1nccc(CN2CCCC(c3nn(C)c(=O)n3CC)C2)n1 (centres undefined) | 16.29 |
| O=C(NCCCO)c1cnc(-c2ccccc2)nc1O | -7.002 |
| CC(C)[C@]1(O)CN(C(=O)COCC(N)=O)C[C@H]1C | 89.06 |
| COc1nc2ccccc2cc1CN1CCC(CNS(C)(=O)=O)C1 (centres undefined) | -1.226 |
| Cc1cccc(CNC2CC(=O)N(Cc3cccc(F)c3)C2)c1 (centres undefined) | 24.38 |
| CC(=O)c1cccc(OCCCC(=O)N(C)C2CCN(C)CC2)c1 | -6.579 |
| c1cc(CN2CCCCC2c2ccc(Nc3cnccn3)nc2)ccn1 (centres undefined) | 159 |
| Cc1cnn(C2CCCN(C(=O)c3ccnc(-n4ccnc4)c3)C2)c1 (centres undefined) | 5.29 |
| COc1ccc(CNC(=O)CNc2cc3c(cc2Cl)OCCO3)cc1 | 11.87 |
| CCN(CC)S(=O)(=O)c1csc(C(=O)N2CCC(C(N)=O)CC2)c1 | 5.806 |
| Cn1cccc1C(=O)N1CCN(CC2CC2)c2ncccc2C1 | -25.73 |
| COc1ccccc1OCCNc1snc(Cl)c1C#N | -4.663 |
| COCCn1cnnc1Cn1ccnc1-c1ccsc1 | -0.8108 |
| Cc1nnc(CN(Cc2ccc(Cl)c(Cl)c2)C2CC2)o1 | 12.83 |
| Cc1nc2n(n1)CC(NCc1nc(-c3cccnc3)no1)CC2 (centres undefined) | -5.692 |
| Cc1csc(C2CCCCN2C(=O)c2c[nH]c(C)n2)n1 (centres undefined) | 62.15 |
| O=C(CO)N1CCCn2nnc(Cn3cccn3)c2C1 | -5.05 |
| CCCN(CC1COc2ccccc2O1)C(=O)CCn1cncn1 (centres undefined) | -2.229 |
| CCN(CC)S(=O)(=O)CCNc1nnc(C(C)C)s1 | 4.911 |
| Cc1nc(N2CCN(C(=O)c3ccccc3)CC2)cc(-n2ccnc2)n1 | -0.4006 |
